Hit rate of the full screen: of about 53,000 sequences, about 3,700 (7%) were called active.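 How the source made its calls: active means gene knockdowns whose robust z-score for IL-1 alpha signal is at least 2 or at most -2, so actives lie on both sides; inactive means the rest.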 Shown is part of a subset that was picked to be rich in actives.
Assay: Components of the Cytosolic LPS Sensing Pathway: Gene Identification via Genome-wide siRNA Screen;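 further: robust z of the log signal after scaling to non-targeting control siRNA wells of the plate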
Conditions: RAW264.7 macrophages, IL-1a HTRF, actives lie on both sides, screened at 100 nM (by protocol), cells primed 5 h with Pam3CSK4 first
In short: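 Using IL-1a HTRF as read-out, the screen measured release from RAW264.7 cells after 48h siRNA knockdown (100 nM), 5 h Pam3CSK4 priming and 24 h cytosolic LipidA. Values were expressed relative to negative-control wells as robust z-scores.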

z-score, inactive:
GGAGCUGAUGGUUGAAUGUTT against Ehbp1 0.177, GGAAUUAAAGAGGAACUCCTT against Adamts20 0.172, GGACAAUGGGAGCUAUCGATT against Gpld1 -1.73, GGCCUAAGCAAGUUGCGCATT against Fbxl8 1.5, GGAGGACUGGGAAGAUCAUTT against Aqp5 0.152, GGGAUUUAAAAGGAAAUGUTT against Gbp7 -1.05, CCCAUCUUUGCAACAUAUCTT against Scgb2b20 -1.43, GGCACUACAACGGAACUCATT against Slco5a1 -1.82, GGACUUGCCACCCAGGAAATT against Apba3 -0.175, CCCGUUCAAGCAAUUACAUTT against G2e3 -1.05, CCCAGACUCAGUUUUAACUTT against Spsb4 -1.88, GGAUCUUUCGUGUGGAAAATT against Atf7ip 0.87, CGGCUUGGACAGAUUUAUCTT against Rer1 0.0516, GGAGGAGUUUCGCUACGGATT against Sars2 -0.00587, ACAAAUCCACGUGCAAUGUTT against Cyp2d9 0.943, GUACACUCAGGCUGAGGGUTT against Acyp1 0.0397, GGCACCAAGCUCGAUGAUGTT against Sh3gl2 -1.41, GGAGCGUAGAUAACUUAUCTT against Itprid2 -0.0474, GGCACCUACAUCCUUAUUGTT against Ptprn -0.16, GCUCACAUUGAGUGGUUGGTT against Ncbp3 0.542, GCCCUUAAAACAUAACCACTT against Fgf9 0.615, GCUUUAGAUACGUGAUUAGTT against Desi2 -0.125, GGCAAUUCUCUGUAUCCACTT against Cyp2d34 -0.358, GCAGUUACUUAUCAUCUGGTT against Inca1 0.00859, GGUUUUCCAUCUCCUCCAGTT against Klrc1 0.789, CGUGUCAGAACUCGAUCUUTT against Tbcel -0.549, GGCACAGACCUCACAGUUATT against Olfr64 0.534, GGAAGUCUUAGAAGUAGCCTT against Diaph3 0.691, GCAGAAAGAAACGUAAAUGTT against Dhx57 0.464, GGCGAAUUAUUGAAAACGUTT against Actr8 0.916, GGCCUUCCUCUUCUGCUUATT against Csf3r 0.157, UGGUACCACCAUUUUUACCTT against Olfr452 -1.2, CCCAUCAUUCCUUUCUUACTT against Ndfip2 0.193, GGCGGCAAGCAACAACAAUTT against Ssbp1 0.155, GGGCCAGAAGAAGAGUCGATT against Mllt6 -0.304, GGAACAAGAAACCACAAUGTT against Agpat1 0.281, CCAGAAAACUCAGUUUGAATT against Magi3 0.518, GGAGUUAAUCAGUCAAAUGTT against Dclk2 0.754, GGAUGGGAAGGUGAUUGUCTT against Gnb5 1, GGCCAAUAGGACAUAUCUATT against Qprt -0.443, GGCUCAUCGAGAUUAACCCTT against Carns1 0.195, GGGCAUAGAUUAGUCUUUATT against Ing2 1.01, CCAUUCCUACAGCAUGCGUTT against Slc27a1 0.523, GCUUUUGACGAGCAAGCAGTT against Eme1 1.47, GGUCUUUGAGUUAAACCAUTT against Cdc7 -0.0476, GGGCAUGAUUUUCACUUCCTT against Gpr150 0.79, CCCAGGCUAUUUCAACAAUTT against Arhgef11 -1.24, GGACAAAAGACAAUCGAGATT against Parp2 -0.273, CGACUCCAUGUGGACUUAUTT against Gca -1.16, CCGUGGAGUAACAAGUAUGTT against Capzb -1.07, GGACAAGAACUUAGUGAUGTT against Emc9 0.522, GCAUACGUGUUCAAUGGUGTT against Ppef2 -0.541, GGCAUCUUCCUUUAAAAAGTT against Gar1 -0.708, GCUUUCGGUGGAUUCCUUATT against Rars2 -0.714, GGUGUCACCAUUUCAGUGGTT against Lbp 0.703, CCAAGAGAUUGCUAAUUGCTT against Runx1t1 -0.695, GGGAGGAAGUGGAAGUUCUTT against Tsc22d1 0.488, CGUGCAUCCCUAUAUCCUATT against Panx2 0.343, GCUCUACCGUUAAGUUAUUTT against Eif4e2 0.499, GGAUCGAAUCUUUACCUAUTT against Col9a1 0.932, UCAUUAGUAUCCUCCGUAUTT against Olfr919 0.27, CGACCAUACGAAUGCGGCATT against Zfp865 0.498, GGUAGCAUAGGCUAGCAUATT against Crcp 0.0494, GCCAUCUACUCUUUAAAUATT against Pdha1 0.351, GCUCACCUUUCUUGAGAAATT against 4930579C12Rik -0.179, GGAAAAAUCCAAGAAGCAATT against Zc3h11a -1.09, GCCAUGCAUCUGGAUUUACTT against Nat1 1.19, GGCUGGUGUAAAAGACACGTT against Nat14 0.142, GGAGCUACCUCUGGAUACATT against Tmem269 1.28, CCUUCAGUGCUGUAGUGUATT against Rasl10b 0.37, GCCAACAAUAUAAUUCAAGTT against Abca5 1.64, GGAUGUCUUUUUAAGGUUUTT against Eid1 0.987, GGAUGGAGACCUCUCCUUUTT against Guca2a 1.36, GGCUGCUACUUCAGACAGCTT against Pou6f2 -0.163, CGAGAUGGGAGAUUGAAAUTT against Ms4a8a 0.47, GCAGCAGACACUCUGUACATT against Pcbp4 -0.0747, GGCAACAGUACCAAAGACATT against Rps24 0.483, CCGACUUCGUACAAUGACCTT against Slc1a6 1.45, CCAAACUUAAGCCUAUUCUTT against Mme 1.32, GGAAUAGUAACUCUUUCUCTT against Ehbp1l1 -0.0157, GGCUUUUGUCAAGCAGCACTT against Ins2 -0.628, GCGCAGGUUCAAUGUGGAUTT against Prodh 1.72, GGUAUACCAAGAAGCUAAGTT against Kctd14 -0.855, GGAAAAACAGCUUAACACUTT against Pate4 0.66, CCAUUAUUCUAGUGUCCUATT against Olfr1368 -0.753, GGGAAGAGCCCUAAUAUUATT against Aldh1a2 -0.098, GGUUUUUCGAGUUUUUUCUTT against Msx1 1.06

z-score, active:
CCAGACUACGGUGCUAAGATT against Defb21 2.49, GGUUUCCAUGGUAACGUGGTT against Tns1 2.24, GGCCUAAGGCUGUGAAUGUTT against D2hgdh -2.59, GGGAGACUGUGAAGCUUUATT against Elk4 3.22, GGUUUGGCUUAGCUCAUCATT against Mettl24 -2.72, GCUUCAUGAUGAAUCACCUTT against Otulinl -2.1, GGCGUAUUCUGGUAUCCAGTT against Celf1 2.08, GGUGACUUCCACUCUAACUTT against Sohlh2 -2.57, CGCCCAUGUACAGAUUUGUTT against Olfr429 -2.33, GGACAUGACCAAAAGGCUGTT against Zfp706 3.84, GGACUUGAACAACUUACAATT against Plcb1 2.37, CGACUUUUCUCAUUAUGAGTT against Ythdf1 -2.58, GGACUCAAGAGAAAUUCAATT against Nod2 2.19, GGACACAGACAAUGAAAUGTT against Fetub -2.35, GGUCACGUCAGCAAAGCAATT against B930095G15Rik -2.73, GCUGAACGAUGACUAUCCCTT against Cryba4 2.2, GCGUAGGUCAUCCUUGUAATT against Samd4 -2.22, CGAGGAUGACUUGAUGACCTT against Ajm1 -2.18, GCUGUCAAAUUAACCUGUGTT against Spin2c -2.31, CGGAAGUAAAAAGAACUACTT against Olfr1321 3.01, GGACUGGAAAAUAUCAAACTT against Spata5 2.04

— PubChem BioAssay AID1508600 (Functional Genomics Laboratory (NCATS/FGL), 2020)
